The supplement of paper PMC8728848
The full list was thinned out, with the strongest signals kept by preference.

What was measured:
Test in all cases: glycan array binding signal (z-score within array); higher = stronger binding
Conditions in all cases: glycan notation: IUPAC condensed, linker removed
[1] = molecular target: Fuc(a1-2)Gal(b1-4)Glc
Summary of the method: (§1)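 From the Consortium for Functional Glycomics database, 3228 arrays were curated, keeping only those whose protein sequence was available. Binding is given as a within-array Z-score averaged across arrays sharing a protein sequence and across linkers. Negative Z-scores can be read as non-binding.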

[2] = molecular target: Fuc(a1-2)Gal(b1-4)[Fuc(a1-3)]GlcNAc(b1-3)Gal(b1-4)[Fuc(a1-3)]GlcNAc
Summary of the method: as §1

[3] = molecular target: Fuc(a1-2)GlcNAc
Summary of the method: as §1

[4] = molecular target: Fuc(a1-2)[GalNAc(b1-3)]Gal
Summary of the method: as §1

[5] = molecular target: Fuc(a1-3)[Gal(b1-4)]GlcNAc(b1-4)Gal(b1-4)[Fuc(a1-3)]GlcNAc
Summary of the method: as §1

[6] = molecular target: Fuc(b1-3)GlcNAc
Summary of the method: as §1

[7] = molecular target: Gal(a1-3)Gal(b1-4)GlcNAc
Summary of the method: as §1

[8] = molecular target: Gal(b1-3)[Fuc(a1-4)]GlcNAc
Summary of the method: as §1

[9] = molecular target: Gal(b1-4)GalNAc(a1-3)[Fuc(a1-2)]Gal(b1-4)GlcNAc
Summary of the method: as §1

[10] = molecular target: Gal(b1-4)Glc6S
Summary of the method: as §1

[11] = molecular target: Gal(b1-4)GlcNAc(b1-2)Man(a1-3)[Gal(b1-4)GlcNAc(b1-2)Man(a1-6)]Man(b1-4)GlcNAc(b1-4)GlcNAc
Summary of the method: as §1

[12] = molecular target: Gal(b1-4)GlcNAc(b1-6)[Gal(b1-3)]GalNAc
Summary of the method: as §1

[13] = molecular target: Gal3S(b1-4)Glc
Summary of the method: as §1

[14] = molecular target: Gal3S(b1-4)GlcNAc6S
Summary of the method: as §1

[15] = molecular target: Gal3S6S(b1-4)GlcNAc6S
Summary of the method: as §1

[16] = molecular target: Gal6S(b1-4)Glc6S
Summary of the method: as §1

[17] = molecular target: GlcNAc(b1-3)Gal
Summary of the method: as §1

[18] = molecular target: Neu5Ac(a2-3)Gal(b1-4)[Fuc(a1-3)]GlcNAc(b1-3)Gal
Summary of the method: as §1

[19] = molecular target: Neu5Ac(a2-3)Gal(b1-4)[Fuc(a1-3)]GlcNAc(b1-3)Gal(b1-4)[Fuc(a1-3)]GlcNAc(b1-3)Gal(b1-4)[Fuc(a1-3)]GlcNAc
Summary of the method: as §1

[20] = molecular target: Neu5Ac(a2-8)Neu5Ac(a2-8)Neu5Ac(a2-3)[GalNAc(b1-4)]Gal(b1-4)Glc
Summary of the method: as §1

B1: DCIR (Homo sapiens), Q9UMR7 (protein)
chain: MTSEITYAEVRFKNEFKSSGINTASSAASKERTAPHKSNTGFPKLLCASLLIFFLLLAISFFIAFVIFFQKYSQLLEKKTTKELVHTTLECVKKNMPVEETAWSCCPKNWKSFSSNCYFISTESASWQDSEKDCARMEAHLLVINTQEEQDFIFQNLQEESAYFVGLSDPEGQRHWQWVDQTPYNESSTFWHPREPSDPNERCVVLNFRKSPKRWGWNDVNCLGPQRSVCEMMKIHL
glycan array binding signal (z-score) [1]: -0.479 | glycan array binding signal (z-score) [2]: -0.367 | glycan array binding signal (z-score) [3]: -0.484 | glycan array binding signal (z-score) [4]: -0.31 | glycan array binding signal (z-score) [5]: 0.076 | glycan array binding signal (z-score) [6]: -0.551 | glycan array binding signal (z-score) [7]: 0.183 | glycan array binding signal (z-score) [8]: -0.359 | glycan array binding signal (z-score) [9]: -0.129 | glycan array binding signal (z-score) [10]: 0.19 | glycan array binding signal (z-score) [11]: 4.96 | glycan array binding signal (z-score) [12]: -0.161 | glycan array binding signal (z-score) [13]: -0.426 | glycan array binding signal (z-score) [14]: 5.68 | glycan array binding signal (z-score) [15]: 7.43 | glycan array binding signal (z-score) [16]: 4.52 | glycan array binding signal (z-score) [17]: -0.245 | glycan array binding signal (z-score) [18]: -0.071 | glycan array binding signal (z-score) [19]: -0.372 | glycan array binding signal (z-score) [20]: -0.052
